# Compound activity: PubChem BioAssay, National Center for Advancing Translational Sciences (NCATS)
# Shown are actives, neighbours in structure and some others; about 1.2% of the full set was active somewhere.
# gsp antagonist – gsp mutant antagonism; gsp-mutant cells, cAMP HTRF, 30 min; Potency, µM (doses to about 76.9 µM), for inactives: at the highest dose activity change, negative = inhibition, most hits filed as inhibitors; hit rate 0.4% among 340,000; AID 624288; calls by dose curve; cell line not stated here;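 further: intracellular cAMP measured with PDE inhibitor Ro 20-1724 present during compound exposure; potency means the concentration at half of the fitted maximal effect; on the % scale 0 is the no-effect control and ±100 the full control effect; nearly all actives have a fitted effect of over 65% in size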
#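 Cells in G418 medium, seeded 16-24 h, 37C; buffer exchange to DPBS + 1 mM CaCl2, 0.5 mM MgCl2, 0.05% BSA; cpds in DMSO + […] (300 uM stock), 30 min 37C; HTRF cAMP detection.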
# Akt phos inh – blocks phosphorylation of Akt | Neuro2A IGF-stimulated pAkt S473 HTRF, 20 min; active compounds read low | activity change, % for hits at 50 µM | hit rate 0.32% among 360,000 | AID 651550; in the data active means activity change below about -80%; inconclusive means mostly about -51% to -80%; further: on the % scale 0 is the no-effect control and ±100 the full control effect
#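 Neuro2A cells in DMEM with 0.5% FBS, overnight at 37 deg C, given compound at single 50 µM final, then IGF (6 nM final) for 20 min at 37 deg C. Lysed; phospho-Akt Ser473 by HTRF after 24 h, 665/615 ratio.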
# RXFP1 antag – antagonists of human relaxin receptor RXFP1 | hit rate 0.59% among 350,000 | HEK293-RXFP1, relaxin-stimulated cAMP HTRF, 30 min; active compounds read low | Q9HBX9 | activity change, negative = inhibition, % at 57.5 µM | AID 1259400;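 active means activity change of -60% or lower, but not beyond a set lower limit; inconclusive means change between -60% and -40%, or beyond the set limit; inactive means change above -40%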; further: on the % scale 0 is the no-effect control and ±100 the full control effect
# Target sequence (Q9HBX9 whole entry, looked up): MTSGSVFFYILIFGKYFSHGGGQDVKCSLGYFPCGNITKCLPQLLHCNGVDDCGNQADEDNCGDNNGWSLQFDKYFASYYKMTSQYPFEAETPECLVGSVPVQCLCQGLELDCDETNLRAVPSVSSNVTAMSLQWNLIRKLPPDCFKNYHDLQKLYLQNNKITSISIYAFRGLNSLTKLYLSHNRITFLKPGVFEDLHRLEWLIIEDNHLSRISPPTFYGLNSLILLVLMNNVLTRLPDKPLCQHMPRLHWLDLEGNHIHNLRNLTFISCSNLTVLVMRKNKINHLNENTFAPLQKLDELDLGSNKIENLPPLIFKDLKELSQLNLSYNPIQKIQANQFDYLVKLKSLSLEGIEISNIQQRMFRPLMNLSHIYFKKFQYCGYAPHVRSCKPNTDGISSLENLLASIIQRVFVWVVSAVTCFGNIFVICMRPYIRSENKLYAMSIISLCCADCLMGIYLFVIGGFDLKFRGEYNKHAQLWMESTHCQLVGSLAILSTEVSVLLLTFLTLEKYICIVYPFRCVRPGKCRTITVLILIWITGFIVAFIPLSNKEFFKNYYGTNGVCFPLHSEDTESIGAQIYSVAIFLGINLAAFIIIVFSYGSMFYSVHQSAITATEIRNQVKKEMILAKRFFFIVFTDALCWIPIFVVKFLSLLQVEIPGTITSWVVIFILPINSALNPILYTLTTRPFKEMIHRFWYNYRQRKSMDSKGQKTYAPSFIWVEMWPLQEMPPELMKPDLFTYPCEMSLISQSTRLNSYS
# gsp ag – agonists of gsp mutant (McCune-Albright syndrome). gsp mutant cells, cAMP HTRF, 30 min. Potency, µM (series often up to 76.9 µM), for inactives: at the highest dose activation (cAMP increase), most hits filed as activators. hit rate 0.13% among 340,000; active means well fitted activation curve with a large enough effect; inconclusive means small, poorly fitted or top-dose-only effect, or another doubt; inactive means no such curve, though single readings can be large or run the other way; cell line not stated here;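 further: phosphodiesterase inhibitor Ro 20-1724 added with compounds to block cAMP breakdown; potency means the concentration at half of the fitted maximal effect; nearly all actives have a fitted effect of over 60% in size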
#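 Cells in DMEM/10% FBS with G418 were pretreated with compounds in DMSO plus […] (300 uM stock) for 30 min at 37C. cAMP was measured by HTRF (cAMP-d2 plus anti-cAMP antibody-K) after 30 min at room temperature.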
# RXFP1 ag – activates the human relaxin receptor RXFP1; Q9HBX9; HEK293T-RXFP1 cAMP TR-FRET, 30 min; response scale: percent of porcine relaxin response, buffer zero; Potency, µM (top dose mostly 57.5 µM), for the others: top-dose activation, usual class: activators; hit rate 0.3% among 370,000; active means well fitted activation curve with a large enough effect; inconclusive means small, poorly fitted or top-dose-only effect; further: potency means the concentration at half of the fitted maximal effect; on the % scale 0 is the no-effect control and ±100 the full control effect; nearly all actives have a fitted effect of over 60% in size
#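 HEK293 cells stably expressing RXFP1, treated 30 min at 37C with compounds plus PDE4 inhibitor Ro 20174; cAMP measured by HTRF TR-FRET. Normalized to buffer and 29 nM porcine relaxin; EC50 by Hill fit.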
# Numbers without * were called inactive; i = inactive; ? = inconclusive; . = no result shown; [ ] = another dose, or the depositor's remark.
SMILES,gsp antagonist,Akt phos inh,RXFP1 antag,gsp ag,RXFP1 ag
CCOC(=O)Cc1nnc(NC(=O)c2ccco2)s1,7%[15.4 µM],-122%*,-11,-40%,0%
COc1ccccc1OCC(=O)NC1CC(C)(C)NC(C)(C)C1,-10%,i,3,8%[15.4 µM],1%
CC(=O)c1c(C)[nH]c(C(=O)OCC(=O)Nc2cc(Cl)ccc2[N+](=O)[O-])c1C,35µM*,i,-13,?,0%
COc1ccc(-c2cn3nc(N4CCCC(C(=O)Nc5cccc(Cl)c5C)C4)sc3n2)cc1 (stereo unspecified),.,.,1,.,1%
Cc1ccc(Cn2ccc(=O)c(OCc3ccccc3)c2C)cc1,5%,i,-11,0%,1%
COc1ccccc1N1CCN(c2ccnc3cc(Cl)ccc23)CC1,10%,i,6,21%,1%
O=C(c1cnc(N2CCOCC2)c2ccccc12)N1CCN(c2ccccc2)CC1,.,.,-16,.,6%
CCN1C(=O)C2(C(C(=O)c3cc4ccccc4o3)=C(O)C(=O)N2CCCN2CCOCC2)c2ccccc21 (stereo unspecified),20%,i,48,106%[15.4 µM],16µM*
Cc1ccc(NC(=O)CCc2nnc3ccc(N4CCN(C)CC4)nn23)cc1F,6%,.,12,?,25µM*
COC(=O)c1cc(NS(=O)(=O)c2ccc(N3CCC(C)CC3)c([N+](=O)[O-])c2)cc(C(=O)OC)c1,-34%,i,-18,-18%[15.4 µM],2%
COc1ccc(-n2c(-c3ccc(C)cc3)n[nH]c2=S)cc1,-11%,i,-36,0%,0%
CCCCc1ccc(NC(=S)N2CCN(c3ccccn3)CC2)cc1,-11%,i,-69*,-20%,0%
COc1ccc(OC)c(NC(=O)CN2CCC(C(=O)c3ccc(C)cc3)CC2)c1,28µM*,.,-21,15%,0%
CCCNc1ncnc2c1c(-c1ccccc1)cn2-c1ccccc1,.,.,6,.,3%
COc1ccc(OC)c(CN2CCCCCC2)c1,-3%,i,-119*,-51%,0%
O/N=C1\CCc2cc(Cl)ccc21,15%,-102%*,-23,-3%,1%
O=C(O)c1cccc(Nc2nc(-c3cc4ccccc4oc3=O)cs2)c1,35µM*,i,1,5%[15.4 µM],6%
O=C(CSc1nc(-c2ccc(F)cc2)[nH]c1-c1ccc(F)cc1)Nc1ccc2c(c1)OCO2,.,.,-60*,.,2%
CCN1/C(=C/C(C)=C/c2sc3ccccc3[n+]2CC)Sc2ccccc21,35µM*,i,-119*,-93%,5%
Cc1ccc2nc(Cl)c(C3CC(c4cccs4)=NN3S(C)(=O)=O)cc2c1 (stereo unspecified),-23%,i,3,13%,-1%
O=C(N/N=C/c1cc(Br)c(O)c(Br)c1)c1cc2c(ccc3ccccc32)o1,-30%,i,-100*,-36%[15.4 µM],6%
Cc1cccc(OCC(=O)Nc2ccccc2C(=O)OCc2cc(=O)n3nc(C)sc3n2)c1,.,.,16,.,3%
CCOc1ccc(C2c3[nH]c4ccccc4c3CCN2C(=O)CCc2ccccc2)cc1 (stereo unspecified),.,.,-20,.,3%
O=C(O)c1ccnc2c(O)cccc12,.,.,.,.,0%
O=C(COc1ccc([N+](=O)[O-])cc1)N(Cc1ccccc1)Cc1ccccc1,-19%,i,.,-46%,1%
SMILES,gsp antagonist,Akt phos inh,RXFP1 antag,gsp ag,RXFP1 ag
CCCN(C(=O)COc1cc(=O)n(CC)c2ccccc12)c1ccc(C(C)C)cc1,.,.,-28,.,0%
CCS(=O)(=O)c1ncc(Cl)c(C(=O)NCc2ccccc2)n1,.,.,?,.,1%
CCOC(=O)Cn1c(=O)oc2cc(S(=O)(=O)Nc3cc(OC)cc(OC)c3)ccc21,.,.,-28,.,0%
Cc1cc(S(=O)(=O)C(CNC(=O)c2ccc(OC(C)C)cc2)c2cccs2)ccc1F (stereo unspecified),.,.,7,.,-1%
COc1ccccc1NC(=O)N1CCN(c2ccnc3cc(Cl)ccc23)CC1,35µM*,i,-36,-3%[15.4 µM],-2%
CC(=O)Nc1ccc(N(C(=O)Cn2nnc3ccccc32)C(C(=O)NCc2ccccc2)c2ccc(C)cc2)cc1 (stereo unspecified),.,.,-12,.,-1%
CCOCCn1ccc2c(OCC(=O)Nc3cc(OC)ccc3OC)cccc2c1=O,16µM*,i,-2,9%[15.4 µM],2%
CC(C)(C)CC(=O)OCC(=O)[C@@]1(O)CC[C@H]2[C@@H]3CCC4=CC(=O)C=C[C@]4(C)[C@H]3[C@@H](O)C[C@@]21C,.,.,-19,.,.
CCOc1cc2c(cc1/C=C(/C#N)c1ccc(C(=O)O)cc1)OCO2,35µM*,i,-5,-1%,-2%
COc1cccc2sc(N(CCN(C)C)C(=O)c3ccc4c(c3)CCCC4)nc12,-5%,i,-69*,12%[15.4 µM],1%
CCc1ccccc1N(C(=O)c1snc(C(N)=O)c1N)C(C(=O)NCC1CCCO1)c1ccc(C)o1 (stereo unspecified),-6%,i,-119*,-1%[15.4 µM],1%
COC(=O)c1ccc2c(=O)n(CCCCCC(=O)N3CCN(c4cc(C)ccc4C)CC3)c(=O)[nH]c2c1,.,.,-23,.,1%
CN(C)CCN(C(=O)c1ccc2ccccc2c1)c1nc2cc3c(cc2s1)OCCO3,-14%,i,-28,21%,1%
N#CC(c1ccccc1)C(CC(=NO)c1ccccc1)c1ccccc1 (stereo unspecified),.,i,-91*,-1%,.
Clc1ccc(-c2noc(CSc3nnc(-c4ccncc4)n3-c3ccccc3)n2)cc1,32µM*,i,-11,-35%,0%
COc1ccc(-n2c(-c3ccc(C)cc3)cc3c2CC(C)(C)CC3=O)c(OC)c1,.,.,-62*,.,4%
COc1ccc2nc(N3CCC(C)CC3)c(C#N)cc2c1,-17%,-103%*,-15,-1%,0%
CCOC(=O)Cc1csc(NC(=O)COc2ccc(N(C)S(=O)(=O)c3cccs3)cc2)n1,35µM*,i,-14,-43%,3%
Nc1ccc(C2CCCc3nonc32)c2nonc12 (stereo unspecified),1%,-113%*,1,-24%,0%
Cc1ccc(C)c(C(=O)CC2(O)C(=O)Nc3ccccc32)c1 (stereo unspecified),2%,i,1,?,0%
Cc1c(C(=O)Nc2ccc(Cl)cc2)c2ccccn2c1C(=O)c1ccc(F)cc1,2%,-110%*,13,-17%,4%
COc1ccc(CCOC(=O)c2ccc(N)c([N+](=O)[O-])c2)cc1,-22%,i,-66*,4%,-2%
CCCCn1c(=N)n(CCOc2ccccc2OC)c2ccccc21,.,.,-14,.,-4%
Cc1cccc(-c2noc(CN(C(C)C)S(=O)(=O)c3ccc(Br)cc3)n2)c1,.,.,0,.,1%
